# Screens from PubChem.
# This is a sample that favours compounds with a hit; in the whole collection about 3.1% have one here.
# Tau fibril ThT = qHTS for Inhibitors of Tau Fibril Formation, Thioflavin T Binding | 2.1% of 270,000 active | Microtubule-associated protein tau (Homo sapiens), P10636 | Potency, µM (titrated, usually from 57.4 µM), for the others: at the top dose activity, negative = inhibition, most hits filed as inhibitors | recombinant tau K18 P301L, heparin-induced fibrillization, ThT fluorescence; note: nearly all actives have a fitted effect of over 55% in size
# Target sequence (P10636 561-689 P618L limits assumed): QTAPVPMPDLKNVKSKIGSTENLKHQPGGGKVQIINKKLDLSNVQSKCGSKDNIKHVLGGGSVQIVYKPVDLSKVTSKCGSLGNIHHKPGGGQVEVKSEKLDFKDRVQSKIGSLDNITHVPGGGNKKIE
#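 Heparin-induced fibrillization of the P301L-mutant K18 repeat-domain fragment of human tau was followed by ThT binding in quantitative high-throughput format.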
# Tau FP inhib = qHTS for Inhibitors of Tau Fibril Formation, Fluorescence Polarization. K18 P301L tau heparin fibrillization, Alexa594 FP, 6 h. Potency, µM (series often up to 57.7 µM), for the others: top-dose activity, negative = inhibition, actives largely listed as inhibitors. 0.39% of 280,000 active. AID 1468, 2008; note: nearly all actives have a fitted effect of over 55% in size
#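 Compound effects on tau fibrillization are measured by Alexa 594 fluorescence polarization (ex 555, em 632 nm). K18 P301L tau is used at 15 uM with 0.24 uM labeled tracer, and 20 uM heparin induces aggregation over 6 hr at 37 C.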
# TexasRed fluor = Total Fluorescence Counterscreen for Inhibitors of the Interaction of Thyroid Hormone Receptor and Steroid Receptor Coregulator 2; TRb/SRC2 Texas Red total fluorescence interference; Potency, µM (highest dose often 106 µM), inactives show at the top dose fluorescence change, negative = quenching; 0.29% of 280,000 active; active = well fitted curve in either direction with a large enough effect; inconclusive = small, poorly fitted or top-dose-only effect
#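 Flags fluorescent or light-absorbing compounds by total fluorescence, S + 2P, at 555 nm excitation and 632 nm emission. Mixture: 20 nM Texas Red SRC2 peptide, 0.6 uM human TRb LBD, 1 uM T3, 5% DMSO; compound exposure 5 h at ambient temperature.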
# RGS12 GoLoco inh = qHTS Assay for Inhibitors of RGS12 GoLoco Motif Activity (Red Fluorophore); Gai1:RGS12 GoLoco peptide FP, rhodamine, 10 min; 0.44% of 230,000 active; Potency, µM (highest dose often 61.6 µM), without a hit: at the top dose activity, negative = inhibition, usual class: inhibitors; Guanine nucleotide-binding protein G(i) subunit alpha-1 (Homo sapiens), P63096; active = well fitted inhibition curve with a large enough effect, not every such curve was filed as active; inactive = no such curve, though single readings can be large or run the other way; note: nearly all actives have a fitted effect of over 30% in size
# TRb-SRC2 inh = qHTS for Inhibitors of the Interaction of Thyroid Hormone Receptor and Steroid Receptor Coregulator 2. Thyroid hormone receptor beta (Homo sapiens), P10828. TRbeta-SRC2 peptide binding, fluorescence polarization; receptor liganded with 1 µM T3. Potency, µM (series often up to 106 µM), inactives show top-dose activity change, negative = inhibition, usual class: inhibitors. 0.065% of 280,000 active. AID 1469, 2008;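 note: plate controls were bound peptide for no effect and peptide without receptor for full effect; nearly all actives have a fitted effect of over 50% in size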
# Target sequence (P10828 whole entry, looked up): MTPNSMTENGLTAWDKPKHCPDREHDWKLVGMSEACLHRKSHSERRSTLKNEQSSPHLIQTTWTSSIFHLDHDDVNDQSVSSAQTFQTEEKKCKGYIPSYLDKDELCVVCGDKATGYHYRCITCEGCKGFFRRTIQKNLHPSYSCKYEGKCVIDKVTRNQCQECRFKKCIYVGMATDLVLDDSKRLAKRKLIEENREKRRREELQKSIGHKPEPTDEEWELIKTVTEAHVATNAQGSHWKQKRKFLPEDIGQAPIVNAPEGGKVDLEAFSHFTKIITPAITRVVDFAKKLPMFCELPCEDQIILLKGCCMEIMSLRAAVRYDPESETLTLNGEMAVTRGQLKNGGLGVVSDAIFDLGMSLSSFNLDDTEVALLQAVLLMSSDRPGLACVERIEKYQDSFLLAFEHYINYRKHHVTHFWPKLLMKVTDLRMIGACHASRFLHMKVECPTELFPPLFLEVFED
#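 Quantitative HTS by FP: 0.6 uM TRb LBD, 20 nM labeled SRC2 20-mer, 1 uM T3, 5% DMSO; 5 hr ambient incubation; % activity per concentration and potencies from concentration series.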
# Tau fluor counter = Counterscreen qHTS for Inhibitors of Tau Fibril Formation, Fluorescence Polarization. tau K18 P301L Alexa594 fluorescence, heparin fibrillization. Potency, µM (series often up to 57.7 µM), without a hit: at the highest dose activity change, negative = decrease. 0.93% of 280,000 active; note: nearly all actives have a fitted effect of over 55% in size
#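 Human tau K18 P301L (15 uM unlabeled, 0.24 uM Alexa 594-labeled) in 100 mM sodium acetate pH 7 with 20 uM heparin, 6 hr at 37 C. ThT 30 uM added, 1 hr ambient; Alexa 594 FP and total fluorescence read at 555/632 nm.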
# Active calls of the source: *; ? = inconclusive; nt = no result given; ! = repeats disagree; [ ] = dose if it differs, or a comment. Unless noted, calls come from the whole dose curve; as a rule, active = well fitted curve in the direction sought with a large enough effect; inconclusive = small, poorly fitted or top-dose-only effect, or another doubt; inactive = no such curve, though single readings can be large; an effect the other way counts as inactive or inconclusive. Unless noted, % is set by controls: 0 for no effect and ±100 for the full control effect; potency is the fitted concentration of half-maximal effect.
SMILES,Tau fibril ThT,Tau FP inhib,TexasRed fluor,RGS12 GoLoco inh,TRb-SRC2 inh,Tau fluor counter
O=S(=O)(Nc1cc(F)ccc1F)c1ccc2[nH]c3c(c2c1)CCCCC3,-8%,?,-20%,nt,3%,13µM*[quencher]
O=C1CCCC(O)=C1N=Nc1cccc(C(=O)O)c1,?,-6%,3%,-21%,-27%,-16%
Cc1ccc(-c2cc(C(=O)N/N=C/c3c[nH]c4ccccc34)[nH]n2)cc1,?,?,0%,9%,0%,16µM*[quencher]
CC(=O)c1ccc2c(c1)N(C)c1ccccc1S2,10µM*,13%,1%,5%,7%,?
Cc1ccc2c(=O)c(C(=O)c3ccccc3)cn(CC(=O)Nc3ccc(C)c(Cl)c3)c2n1,6%,-8%,-5%,nt,6%,-20%
NC(=O)c1cccc2ccccc12,2%,9%,-5%,-1%,-6%,6%
CC(=O)Nc1ccc(-c2csc(NNC(=O)c3ccc(C)cc3)n2)cc1,11µM*,?,-2%,20%,1%,?
O=C(N/N=C/c1c[nH]c2ccccc12)c1cc(-c2ccc(-c3ccccc3)cc2)n[nH]1,?,5%,-14%,-2%,?,13µM*[quencher]
Cc1ccc(OCC(=O)N/N=C\c2ccc(-c3cccc(C(=O)O)c3)o2)c(C)c1,7.9µM*,5%,-31%,38%,-3%,-23%
Cc1ccc(CN(Cc2ccco2)C(=O)COc2ccc(Cl)cc2Cl)cc1,-16%,-3%,0.032µM*[quencher],nt,?,-22%
Cc1ccc(Cl)cc1N1CCN(S(=O)(=O)c2ccc3c(c2)CC(C)N3C(=O)C2CCC2)CC1 (stereo not drawn),8%,-9%,16µM*[quencher],nt,-13%,7%
C=CCN1C(=O)/C(=c2\sc3nc(=O)c(Cc4ccccc4)nn3c2=O)c2ccccc21,18µM*,?,-6%,11%,1%,-23%
CC1=CC(=C(C#N)c2nc3ccccc3s2)C=C(C)N1Cc1ccco1,-18%,?,-3%,3%,-7%,4µM*[quencher]
COc1ccc(-c2cc(-c3ccc(OC)c(OC)c3)n[nH]2)c(O)c1,-9%,2%,-12%,4%,-13%,16µM*[quencher]
CCOC(=O)C1=C(CSc2nc3c(cc2C#N)CCC3)OC(N)=C(C#N)C1c1ccccc1 (stereo not drawn),?,-7%,0%,3%,4%,?
O=C1CC(SC(=Nc2ccccc2)Nc2ccccc2)C(=O)N1c1ccc(Cl)c(Cl)c1 (stereo not drawn),11%,7.9µM*,0%,14%,-3%,?
Cc1ccc(C)c(N2CCN(C(=O)CCc3nnc4n(CC(C)C)c(=O)c5ccccc5n34)CC2)c1,?,-6%,7%,nt,-5%,-8%
O=[N+]([O-])c1ccc(O)c(/C=N/n2c(CO)nc3ccccc32)c1,?,7%,-4%,0%,-1%,-8%
CN(C)c1ccc(-n2cc3c(=O)n(C)c(=O)n(C)c3c2)cc1,2.8µM*,3%,-7%,-5%,-4%,-20%
CN(C)c1nc(N)nc(CSc2nc3cc(Cl)ccc3o2)n1,-12%,-1%,-6%,17%,2%,0%
Nc1c(C(=O)O)ccc2c1C(=O)c1ccccc1C2=O,10µM*,-11%,?,153%,-17%,-29%
CCOC(=O)c1cnc(SCC(=O)N2CCOCC2)nc1N,-4%,-6%[2.34 µM],-6%,6%,-5%,3%[2.34 µM]
NNc1nc2ccccc2nc1C(F)(F)F,?,-4%,-2%,9%,-4%,-23%
COc1ccc(C2=CC3=C(Br)C(=O)C(C)(OC(=O)C4CCCC4)C(=O)C3=CO2)cc1 (stereo not drawn),?,?,?,4%,?,-15%
Cc1ccc(O)c(-c2cc3ccccc3[nH]2)c1,13µM*,11%,-6%,2%,-8%,16µM*[quencher]
SMILES,Tau fibril ThT,Tau FP inhib,TexasRed fluor,RGS12 GoLoco inh,TRb-SRC2 inh,Tau fluor counter
COC(=O)c1ccc(NC(=O)C(C)Sc2nc(=O)cc(N)n2CCc2ccccc2)cc1 (stereo not drawn),-10%,-11%,18µM*[quencher],nt,-8%,?
COc1cccc(/C=N/N2CCOCC2)c1O,-13%,1%,-4%,nt,-1%,0%
COc1ccc(NC(=S)Nc2ccc3nsnc3c2)cc1,11µM*,-17%,-2%,-6%,0%,?
CN(C)c1cc[nH]c(=O)c1C#N,-3%,5%,-1%,5%,4%,0%
COc1ccc(N2CCN(c3nc4ccc(C(=O)c5ccccc5)cc4n4cnnc34)CC2)cc1,-2%,10%,0%,nt,-2%,-26%
COc1ccc(/C=N/Nc2ncnc3sc(C)c(C)c23)cc1,?,?,-1%,8%,-1%,?
CN(C)C(=O)c1ccc(-c2nc(Nc3ccncc3)c3ccccc3n2)cc1,-3%,-7%,-1%,5%,4%,-18%
Cn1c(C(C#N)C2=C(Cl)C(=O)N(c3ccccc3)C2=O)nc2ccccc21 (stereo not drawn),13µM*,?,?,14%,45µM*,16µM*[quencher]
c1ccc(OCCSc2nc3ccccc3[nH]2)cc1,-13%,-12%,0%,-7%,0%,-13%
Cc1ccccc1NC(=O)c1sc2nc3n(c(=O)c2c1C)CCC3,-6%,?,-1%,nt,-7%,4.5µM*[quencher]
N#C/C(=C\c1coc2ccc(O)cc2c1=O)C(=O)Nc1nc2ccccc2s1,18µM*,?,?,107%,?,28µM*[quencher]
CCC1Oc2ccccc2N(CC(=O)NCCCN2CCN(Cc3ccccc3)CC2)C1=O (stereo not drawn),-11%,6%,-3%,1%,-9%,-2%
COc1ccc(C(c2c(C)n(C)n(-c3ccccc3)c2=O)c2c(C)n(C)n(-c3ccccc3)c2=O)cc1O,14%,-1%,-1%,6%,-3%,13%
CCOc1cc(CC(=O)N[C@@H](CC(C)C)c2ccccc2N2CCCCC2)ccc1C(=O)O,-8%,-9%,-4%,5%,-8%,-3%
O=C(Nc1ccc(Cl)cc1)N[C@@H]1c2c(ccc3ccccc23)OC[C@@H]1CO,9%,32µM*,0%,-6%,1%,?
NC(=O)c1cc(-c2ccccc2)sc1NC(=O)Cc1ccc(S(=O)(=O)N2CCOCC2)s1,?,13%,-5%,22%,2%,?
CN1CCN(C2=C(Cl)C(=O)N(c3cccc(Cl)c3)C2=O)CC1,22µM*,?,-1%,8%,-3%,?
